Assay outcomes as filed in PubChem.
An excerpt weighted towards active compounds, which were near 8.1% of everything screened.
MITF inh: inhibitors of MITF, primary screen, MITF inhibitor project, cell-based, luminescence. AID 2240, 2010. TRPM1 promoter luciferase, 24 h. actives 0.28% (n = 37,000). inhibition, % (concentration not given with the values); in the data active means inhibition above about 85%; inconclusive means no clear call, values can overlap the other calls; inactive means below about 68%;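 further: human melanocyte line stably carrying TRPM1 promoter luciferase reporter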
NOMO-1 viab: NOMO-1 AML cell viability reduction, primary screen, STK33 inhibitor project, CellTiter-Glo luminescence; NOMO-1 AML viability, 72 h; inhibition, % (concentration not given with the values); actives 7.5% (n = 37,000); AID 2330, 2010; in the data active means inhibition above about 80%; inconclusive means no clear call, values can overlap the other calls
Hedgehog inh: Hedgehog pathway signaling inhibitors, primary screen, luminescence, Shh-LIGHT2 cells, Gli-luciferase; inhibition, % (test concentration not listed); Shh-LIGHT2 Gli-luciferase reporter, 30 h; actives 2.1% (n = 22,000); AID 2313, 2010;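 active means mean inhibition across valid replicates above about 65%, limit read from the data; inconclusive means mean under the limit, yet half or more replicates past it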;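 further: pathway switched on by Shh-conditioned medium diluted 1 in 25 in low serum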
PD-1 reverse act: activators reversing PD-1 mediated T-cell inhibition, primary screen, luminescence, primary human CD4 T cells, PD-L1 beads; CellTiter-Glo 96 h; activation, % (test concentration not listed); 29,000 tested, under 10 active; AID 2316, 2010; call rule not given here
Each line names hits and unclear results; the compound was inactive in the other large screens.

COC(=O)CCc1[nH]c2ccccc2c1Sc1ccccc1	NOMO-1 viab 140
Cc1ccc(S(=O)(=O)Nc2ccc3c(c2)C(=O)N([C@H](C)CO)C[C@H](C)[C@H](CN(C)S(=O)(=O)c2ccc(Cl)cc2)OCCCC[C@@H](C)O3)cc1	NOMO-1 viab 111.2
C[C@@H]1CN([C@H](C)CO)C(=O)Cc2cc(NC(=O)Nc3ccc(C(F)(F)F)cc3)ccc2O[C@H]1CN(C)Cc1ccc(C(F)(F)F)cc1	NOMO-1 viab 94
CCN(CC)c1ccc2cc(C(=O)Nc3ccccc3)c(=N)oc2c1	none
CC(=O)c1cn(CC(=O)Nc2ccccc2)c2ccccc12	none (no result: Hedgehog inh)
C[C@H]1CN([C@@H](C)CO)C(=O)Cc2cc(NC(=O)Nc3cccc4ccccc34)ccc2O[C@@H]1CN(C)Cc1ccc(Oc2ccccc2)cc1	NOMO-1 viab 116.2
CCN(CC)S(=O)(=O)c1ccc(OC)c(NC(=O)c2cccnc2)c1	none (no result: Hedgehog inh)
Cc1cccc(C(=O)NN(c2ccccc2)c2ccccc2)c1	Hedgehog inh 95
Cc1ccc2c(c1)C(c1ccccc1)CC(C)N2S(=O)(=O)c1cccc(Cl)c1 (centres undefined)	none
FC(F)(F)c1ccccc1N=C1CCCc2ccccc21	none
C[C@@H]1CN([C@@H](C)CO)C(=O)c2cccc(NC(=O)Nc3ccccc3)c2O[C@@H]1CN(C)Cc1ccc(C(F)(F)F)cc1	NOMO-1 viab inconclusive
C[C@H](CO)N1C[C@H](C)[C@@H](CN(C)CC2CCCCC2)Oc2c(NC(=O)C3CCCCC3)cccc2C1=O	NOMO-1 viab 95.8 (no result: PD-1 reverse act)
COc1cc(CCC(O)CC(=O)CCc2ccc(O)cc2)ccc1O (centres undefined)	none (no result: MITF inh, NOMO-1 viab, PD-1 reverse act)
COc1ccc(S(=O)(=O)Nc2cccc3c2O[C@H](CN(C)C(=O)NC2CCCCC2)[C@@H](C)CN([C@@H](C)CO)C3=O)cc1	none (no result: PD-1 reverse act)
C[C@@H]1CN([C@H](C)CO)C(=O)c2cccc(NC(=O)CCCCCC(=O)Nc3ccccc3N)c2O[C@@H]1CN(C)Cc1ccc(C(F)(F)F)cc1	NOMO-1 viab 115 (no result: Hedgehog inh)
CC(C)NC(=O)Nc1cccc2c1O[C@H](CN(C)C(=O)Nc1ccc(C(F)(F)F)cc1)[C@H](C)CN([C@@H](C)CO)C2=O	none
Cc1noc(C)c1S(=O)(=O)Nc1ccc2c(c1)C(=O)N([C@H](C)CO)C[C@H](C)[C@@H](CN(C)Cc1ccc(C(=O)Nc3ccccc3N)cc1)OCCCC[C@@H](C)O2	NOMO-1 viab 127 (no result: Hedgehog inh)
C[C@@H]1CN([C@H](C)CO)C(=O)c2cccc(NC(=O)CCCCCC(=O)Nc3ccccc3N)c2O[C@@H]1CN(C)S(=O)(=O)c1ccccc1	none (no result: Hedgehog inh)
C[C@H](CO)N1C[C@H](C)[C@H](CN(C)S(=O)(=O)c2ccccc2)Oc2ccc(NC(=O)Nc3ccc(C(F)(F)F)cc3)cc2CC1=O	NOMO-1 viab 128
CCc1nnc(NC(=O)CSc2nc(-c3ccccc3)cc(C(F)(F)F)c2C#N)s1	none
S=C(NC1CCCCC1)C12CCC3CC(CC(C3)C1)C2	none
C[C@@H]1CCCCO[C@H](CN(C)S(=O)(=O)c2ccccc2)[C@@H](C)CN([C@H](C)CO)C(=O)c2cc(NC(=O)c3ccccc3)ccc2O1	none
O=C(CSc1nnc(-c2ccccc2Br)o1)c1ccc2c(c1)OCCO2	none (no result: Hedgehog inh)
C[C@@H]1CN([C@@H](C)CO)C(=O)c2cc(NC(=O)CCCCCC(=O)Nc3ccccc3N)ccc2O[C@@H]1CN(C)Cc1ccc2c(c1)OCO2	NOMO-1 viab 95 (no result: Hedgehog inh)
C[C@H](CO)N1C[C@H](C)[C@H](CN(C)S(=O)(=O)c2ccc(F)cc2)Oc2ccc(NC(=O)Nc3ccc(F)cc3)cc2CC1=O	NOMO-1 viab 125.8
Cn1c(SCCCN2C(=O)c3cccc4cccc(c34)C2=O)nnc1-c1ccncc1	none (no result: Hedgehog inh)
N#CC1=C(N)Nc2c(c(=O)oc3ccccc23)C1c1ccc(Br)cc1 (centres undefined)	Hedgehog inh 72
C[C@@H]1CN([C@@H](C)CO)C(=O)c2cccc(NC(=O)c3ccc(-c4nccs4)cc3)c2O[C@H]1CN(C)Cc1ccc2c(c1)OCO2	NOMO-1 viab 103.0
O=c1cc(O)n(Cc2ccco2)c(=S)[nH]1	none
C=CC(C)(CC/C=C(\C)C(O)CC=C(C)C)OC1OC(CO)C(O)C(O)C1O (centres undefined)	Hedgehog inh 78 (no result: MITF inh, NOMO-1 viab, PD-1 reverse act)
CCOC(=O)c1c(NC(=O)Cn2nc(C)c([N+](=O)[O-])c2C)sc2c1CCCC2	none (no result: Hedgehog inh, PD-1 reverse act)
CCn1c(SCC(=O)Nc2cccc(Cl)c2C)nnc1-c1ccc(Br)cc1	none (no result: Hedgehog inh, PD-1 reverse act)
O=C(Nc1nc(-c2ccccc2)cs1)C12CC3CC(CC(C3)C1)C2	NOMO-1 viab 108
CCOC(=O)Cc1[nH]nc2c1C(C1CC=CCC1)C(C#N)=C(N)O2 (centres undefined)	NOMO-1 viab 114 (no result: Hedgehog inh, PD-1 reverse act)
Cc1ccc2nc(S/C=C/C(=O)c3ccccc3)[nH]c2c1	NOMO-1 viab 123
O=C(Nc1cccc(Br)c1)c1cccc2c1C(=O)c1ccccc1-2	NOMO-1 viab 102 (no result: Hedgehog inh)
O=C1C2=C(C(=O)N1c1ccc(Br)cc1)C(c1ccccc1)=NCCN2	none
COc1ccc(OC)c(NC(=O)c2ccc(C)c(S(=O)(=O)Nc3ccc(C)cc3)c2)c1	NOMO-1 viab 103 (no result: Hedgehog inh)
Nc1nc(COc2cccc3cccnc23)nc(Nc2ccccc2)n1	NOMO-1 viab 91 (no result: Hedgehog inh)
C[C@H](CO)N1C[C@H](C)[C@H](CN(C)Cc2ccc(Oc3ccccc3)cc2)Oc2ccc(NS(=O)(=O)c3ccccc3)cc2CC1=O	NOMO-1 viab 96.5
COC(=O)c1c(NC(=S)N2CCN(Cc3c(C)nn(C)c3C)CC2)sc2c1CCC(C)C2 (centres undefined)	none (no result: Hedgehog inh, PD-1 reverse act)
COc1cc(CCC(O)CC(=O)CCc2ccccc2)ccc1O (centres undefined)	none (no result: MITF inh, NOMO-1 viab, PD-1 reverse act)
